DT40 TDP1 no CPT: qHTS for Inhibitors of human tyrosyl-DNA phosphodiesterase 1 (TDP1): qHTS in cells in absence of CPT; Potency, µM (series often up to 46.2 µM), without a hit: at the top dose activity change, negative = growth inhibition, most hits filed as inhibitors; DT40 Tdp1-/- hTDP1 cells, no CPT, ATP luminescence, 48 h; 15% of 420,000 active; further: potency means the concentration at half of the fitted maximal effect; nearly all actives have a fitted effect of over 55% in size
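Chicken DT40 Tdp1-/- cells stably complemented with human TDP1 were seeded at 400 cells/well with DMSO in place of 20 nM camptothecin. After compound pinning, cells grew at least 48 hr at 37 °C; viability read by CellTiter-Glo luminescence.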
IL-1B inflam inh: inflammasome signaling inhibition, IL-1 beta readout; AID 743279; THP-1 LPS/ATP IL-1B secretion, AlphaLISA, 16 h; hits give low values; activity change, % at 57.5 µM; 4.7% of 360,000 active; in the data active means activity change below about -50%; inconclusive means mostly about -30% to -49%
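Secreted IL-1B measured by AlphaLISA bead assay after 16 h compound exposure of THP-1 cells; compounds (final up to 57.5 uM) added 1 h before LPS (250 ng/mL) and ATP (1.25 mM) stimulation; lower signal means less secretion.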
TDP1 cell CPT: DT40-hTDP1 cell growth loss with CPT; chicken DT40 Tdp1-/-;hTDP1 cells + 20 nM CPT, ATP luminescence, 48 h; Potency, µM (titrated, usually from 46.2 µM), without a hit: at the highest dose activity change, negative = growth inhibition, actives largely listed as inhibitors; 12% of 420,000 active; further: potency means the concentration at half of the fitted maximal effect; nearly all actives have a fitted effect of over 55% in size
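Chicken DT40 Tdp1-/- cells stably complemented with human TDP1 were seeded at 400 cells/well in medium containing 20 nM camptothecin, exposed to pin-transferred compounds, and grown at 37 °C for at least 48 hr. Viability was read as ATP luminescence.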
HT1080 IDH1KD tx: kills HT-1080 cells with IDH1 knockdown | HT-1080 IDH1 knockdown viability, ATP luminescence, 48 h | Potency, µM (highest dose often 46.1 µM), inactives show top-dose activity, negative = toxicity, most hits filed as cytotoxic | 2% of 360,000 active | AID 686971;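 further: potency means the concentration at half of the fitted maximal effect; 0% = DMSO wells and -100% = cell-free medium wells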
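Cytotoxicity counter-line: IDH1KD HT-1080, 48 h, CellTiter-Glo. Curves classed by r2, magnitude and activity.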
HT1080-NT tox: kills 2HG-producing HT-1080-NT fibrosarcoma cells. Potency, µM (titrated, usually from 46.1 µM), for the others: top-dose activity, negative = less viability, most hits filed as cytotoxic. HT-1080-NT fibrosarcoma viability, CellTiter-Glo ATP luminescence, 48 h. AID 686970. 1.6% of 360,000 active;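 further: NT is the 2HG producing partner of a matched IDH1 knockdown line; potency means the concentration at half of the fitted maximal effect; 0% = DMSO-treated cells and -100% = media-only wells without cells; nearly all actives have a fitted effect of over 55% in size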
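HT-1080-NT fibrosarcoma cells (2HG-overproducing), 750 cells/well in RPMI with 5% FBS, dosed after 2 h and incubated 48 h at 37C. CellTiter-Glo luminescence normalized to DMSO and no-cell wells; concentration-response curves fitted and classed.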
* = called active by the depositor; ? = inconclusive; . = no result shown; ! = a repeat was not active; [ ] = remark or other dose. An excerpt weighted towards active compounds, which were near 19% of everything screened. Unless noted, the call rests on the fitted dose curve; in most records, active means well fitted curve in the direction sought with a large enough effect; inconclusive means small, poorly fitted or top-dose-only effect, or another doubt; inactive means no such curve, though single readings can be large; an effect the other way counts as inactive or inconclusive. Unless noted, on the % scale 0 is the no-effect control and ±100 the full control effect.

SMILES | DT40 TDP1 no CPT | IL-1B inflam inh | TDP1 cell CPT | HT1080 IDH1KD tx | HT1080-NT tox
COC(=O)c1ccc(NC(=O)c2nn(C)c3c2CS(=O)(=O)c2ccccc2-3)cc1 | -1.4% | . | -14.4% | . | .
Cc1ccc2c(c1)cc(CN(Cc1ccc3c(c1)OCO3)S(=O)(=O)c1ccccc1)c1nnnn12 | 20.6µM* | 13.7 | ? | 6.5% | 6.5%
COc1ccc(OC)c(NC(=O)CN(C)S(=O)(=O)c2ccc(Cl)cc2)c1 | -29.9% | 10.2 | -8.5% | 9.1% | 11.8%
O=C(N/N=C/c1ccco1)C1COc2ccccc2O1 (centres undefined) | -25.3% | 0.0 | -2.0% | 14.3% | 11.7%
O=c1ccn([C@@H]2O[C@H](CNCc3c(OCc4ccccc4F)ccc4ccccc34)[C@@H](O)[C@H]2O)c(=O)[nH]1 | ? | -57.8* | 16.4µM* | ? | ?
C=C1[C@@H](O)CN(Cc2ccc(OC)cc2)S1(=O)=O | 17.8µM* | . | ? | . | .
CCOC(=O)C1=C[C@@H](c2ccccc2)N(S(=O)(=O)c2ccc(C)cc2)[C@H]1c1cccc(Cl)c1 | 23.1µM* | 12.3 | ? | 9.4% | 2.0%
COCCNc1ncnc2ccc(-c3c(C)noc3C)cc12 | ? | . | 11.6µM* | . | .
Cc1ccc(Cl)cc1NC(=O)C1CCN(c2nc3ccccc3n3cccc23)CC1 | 16.4µM* | . | ? | . | .
COc1ccc(NC(=S)N(CCC(C)C)C2CCN(C(C)C)CC2)cc1Cl | ? | ? | -15.8% | -12.6% | -19.3%
CC(C)n1nc(C(=O)NCc2ccc3c(c2)OCO3)c2ccccc2c1=O | 20.6µM* | 28.1 | 16.4µM* | -2.3% | -2.3%
COc1cccc(NC(=O)Cn2nnc(C(=O)NCCc3ccccc3)c2N)c1 | 12.7% | 13.0 | -0.6% | -10.4% | -22.7%
CCCNC(=S)Nc1ccccc1 | 7.9% | 21.4 | 9.7% | 13.3% | 8.3%
Cc1nc2ccccc2nc1OCC(=O)NCc1ccc2c(c1)OCO2 | 7.31µM* | 2.7 | 14.6µM* | ? | -5.9%
O=C(c1cc(COc2ccc(F)cc2Cl)on1)N1CCCC(c2ccccc2)C1 (centres undefined) | ? | -63.8* | ? | ? | -25.2%
CCCCn1c2c(cc(C(=O)OC)c1=O)C(=O)CCC2 | 0.5% | 16.4 | 0.1% | 4.5% | 5.2%
COc1ccc(CCN(C(=O)C(F)(F)F)C(C(=O)NC2CCCC2)c2cccs2)cc1OC (centres undefined) | 1.78µM* | -19.8 | 7.31µM* | -10.1% | -19.6%
O=C(NCC1CCCO1)c1cc(-c2ccccc2)nc2ccc(Br)cc12 (centres undefined) | ? | -6.4 | ? | 1.6% | -3.8%
CC(=O)Nc1ccc(NC(=O)C2Cc3c(-c4cccc(C(C)=O)c4)ccnc3O2)cc1 (centres undefined) | -19.4% | 30.4 | 2.5% | -0.7% | -1.1%
CCN(CC)C(=O)CSC1=C(C#N)C(c2cccs2)C=C(C)N1 (centres undefined) | 23.1µM* | -12.8 | ? | -2.3% | 2.1%
COc1ccc(Cl)cc1NC(=O)c1nn(C)c2c1CS(=O)(=O)c1ccccc1-2 | -6.9% | . | -4.6% | . | .
Cc1oc(-c2ccccc2NC(=O)C2CCC2)nc1CNC(=O)c1ccc(C#CC(C)(C)O)cc1 | -8.7% | . | -7.3%[9.04 µM] | . | .
Cc1nnc(N2CCC(C(=O)NCCc3ccccc3)CC2)c2nn(-c3ccc(Cl)cc3)c(C)c12 | 20.6µM* | . | 14.6µM* | . | .
CCCCNc1c(-c2ccc(-c3ccc(C(C)=O)cc3)c(OC)c2)nc2cnccn12 | ? | -0.4 | 10.3µM* | ? | ?
CC1Cc2nc(SCC(=O)c3ccccc3)n(Cc3ccccc3)c(=O)c2S1 (centres undefined) | 10.3µM* | ? | 10.3µM* | -11.5% | -20.1%
SMILES | DT40 TDP1 no CPT | IL-1B inflam inh | TDP1 cell CPT | HT1080 IDH1KD tx | HT1080-NT tox
Cn1cc(-c2cc(C(=O)O)on2)cn1 | -12.7% | 8.9 | -1.4% | 1.4% | -8.3%
COC(=O)[C@@]12C[C@@H](CC(=O)N3CCN(C(=O)c4ccco4)CC3)C(=O)N(Cc3ccco3)C1=CCC(C)(C)C2 | ? | -10.9 | ? | 2.7% | 23.0%
O=C(NC1CCCCC1)C(C1CC1)n1c(=O)c(-c2ccco2)nc2ccccc21 (centres undefined) | 10.3µM* | 1.5 | ? | -1.3% | 1.8%
CCc1nc2c(OCCOc3ccc(F)cc3)cccn2c1N(C=O)Cc1ccc(OC)cc1 | ? | -21.2 | ? | 0.4% | 1.7%
CCOc1ccc(N(CC(=O)NC2CCCCC2)C(=O)CCC(=O)Nc2nccs2)cc1 | 0.3% | -18.4 | -2.6% | 5.5% | 1.6%
CC1=CC(C)(C)NC(=S)N1c1ccc2ccccc2c1 | ? | 11.4 | ? | 7.08µM*! | 5.62µM*
CC(C)(CNC(=S)NCCc1ccccc1)CNC(=S)NCCc1ccccc1 | 29.1µM* | -70.1* | 8.2µM* | ? | ?
O=C1c2cccc3cccc(c23)C(=O)N1c1nccs1 | 0.3% | -1.4 | 6.7% | 2.3% | 14.7%
O=C(C[C@H]1C/C=C\C[C@H](NC(=O)OCC2c3ccccc3-c3ccccc32)C(=O)O[C@@H](c2ccccc2)CNC1=O)NCCO | 10.3µM* | -8.7 | 9.2µM* | -4.7% | -0.2%
COc1ccc(-c2noc(CCC(=O)N3CCN(c4ccccc4OC)CC3)n2)cc1 | 20.6µM* | 0.0 | ? | 8.0% | 3.7%
Cc1ccc(S(=O)(=O)N2CCN(c3nc(-c4cccs4)nc4ccccc34)CC2)c(C)c1 | ? | . | ? | 0.6% | 22.7%
O=C1c2cccc3c(N4CCCCC4)ccc(c23)C(=O)N1c1ccccn1 | -15.5% | -13.6 | -10.5% | 1.7% | -3.0%
O=c1[nH]cnc2c1ccn2C1OC(CO)C(O)C1O (centres undefined) | 0.146µM* | -13.4 | 0.164µM* | . | .
COc1ccc(N(CC(=O)NCc2ccco2)S(=O)(=O)c2ccc(OC)c(OC)c2)cc1 | -14.1% | 13.3 | -12.1% | -3.6% | -1.1%
c1ccc(CCOn2ccnc2)cc1 | 8.9% | -1.6 | -0.8% | 7.3% | 18.5%
COCCCNC(=O)/C(C#N)=C/c1c(N2CCN(c3ccccc3)CC2)nc2c(C)cccn2c1=O | 16.4µM* | -6.6 | ? | -9.7% | -3.3%
Nc1cc(S(=O)(=O)Nc2ccccc2Cl)ccc1N1CCOCC1 | ? | 11.3 | ? | 1.4% | -6.9%
CCc1ccc2oc(=O)cc(CN3CCN(Cc4ccccc4)CC3)c2c1 | 20.6µM* | 9.4 | ? | -2.1% | -11.6%
COc1cccc2[nH]c3c(N4CCCC(C)C4)ncnc3c12 (centres undefined) | 23.1µM* | -14.3 | ? | -4.2% | 4.6%

Assay outcomes from PubChem.
